GLP-1R agonist: GLP-1 receptor (human) agonism; P43220; AID 624172; Potency, µM (series often up to 45.6 µM), inactives show at the top dose activation, actives largely listed as activators; HEK293 GLP-1R CRE-luciferase, luminescence, 4-6 h; cells express a hypersensitive GLP-1R form; 380,000 tested, 0.007% active; note: potency is the fitted concentration of half-maximal effect; % of control where 0% means no effect
Target sequence (P43220 whole entry, looked up): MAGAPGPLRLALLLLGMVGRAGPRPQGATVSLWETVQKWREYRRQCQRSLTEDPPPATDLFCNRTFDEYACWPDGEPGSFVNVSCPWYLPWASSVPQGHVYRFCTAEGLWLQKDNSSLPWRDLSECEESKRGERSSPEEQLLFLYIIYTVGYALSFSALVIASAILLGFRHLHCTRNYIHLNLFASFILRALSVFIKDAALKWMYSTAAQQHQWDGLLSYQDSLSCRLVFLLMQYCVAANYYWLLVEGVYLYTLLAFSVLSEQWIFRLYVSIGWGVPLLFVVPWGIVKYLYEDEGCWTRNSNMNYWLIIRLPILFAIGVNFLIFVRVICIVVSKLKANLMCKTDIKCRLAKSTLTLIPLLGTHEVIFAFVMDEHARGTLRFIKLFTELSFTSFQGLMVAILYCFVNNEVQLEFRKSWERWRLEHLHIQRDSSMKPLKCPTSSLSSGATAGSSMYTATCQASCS
MmCpn inh: M. maripaludis TRiC chaperonin inhibition; purified Mm-Cpn ATPase, ADP Transcreener TR-FRET; Potency, µM (series often up to 76.9 µM), without a hit: top-dose activity, negative = inhibition, actives largely listed as inhibitors; 330,000 tested, 0.031% active; AID 504842; note: potency is the fitted concentration of half-maximal effect; % is set by controls: 0 for no effect and ±100 for the full control effect; nearly all actives have a fitted effect of over 80% in size
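Reaction buffer contained 30 mM Tris pH 7.4, 100 mM KCl, 5 mM MgCl2 and 1 mM DTT. Mm-CPN (25 nM final) hydrolysed 10 uM ATP over 30 min at 37°C; ADP was read by HTRF.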
GLP1R inv ag: inverse agonists of human GLP-1 receptor | P43220 | HEK293 GLP-1R CRE-luciferase, luminescence, 24 h; GLP-1R form is constitutively active | Potency, µM (highest dose often 38.3 µM), for inactives: at the top dose activity change, negative = inhibition, usual class: inhibitors | 410,000 tested, 1.6% active; note: potency is the fitted concentration of half-maximal effect; % is set by controls: 0 for no effect and ±100 for the full control effect; nearly all actives have a fitted effect of over 55% in size
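Cells are plated, allowed 12 hours at 37 deg C, then treated with compounds for 24 hr before luciferase detection reagent is added and luminescence is read after 12 min at room temperature. The HEK293 line carries constitutively active GLP-1R with a cAMP-responsive reporter.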
CCT chaperon mod: changes cytosolic chaperonin activity | activity change, % (test concentration not listed), hits read low | 360,000 tested, 0.3% active | purified chaperonin ATPase assay, HTRF ADP detection, 30 min; in the data active = activity change below about -30%; note: % is set by controls: 0 for no effect and ±100 for the full control effect
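Nucleotide hydrolysis assay: TRiC at 20–40 nM final (set by batch activity) with 10 uM ATP, 30 min at 37 °C, in presence of 76 uM compound. Detection by competitive ADP HTRF, 30 min ambient.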
uPA generation: inhibitors of cell surface uPA generation; cell surface uPA generation assay, qHTS; Potency, µM (top dose mostly 38.3 µM), for the others: at the highest dose activity change, negative = inhibition, hits mostly inhibitors; 330,000 tested, 0.31% active; AID 540303; active = well fitted inhibition curve with a large enough effect; inconclusive = small, poorly fitted or top-dose-only effect; inactive = no such curve, though single readings can be large or run the other way; tested in mouse RAW 264.7 cells; note: potency is the fitted concentration of half-maximal effect; % is set by controls: 0 for no effect and ±100 for the full control effect; nearly all actives have a fitted effect of over 55% in size
GLP1R cytotox: cytotoxic in the GLP-1 receptor inverse agonist counter-screen; HEK293 cAMP-luciferase reporter cells, luminescence, 24 h; Potency, µM (titrated, usually from 38.3 µM), for the others: at the top dose activity change, negative = inhibition, actives largely listed as inhibitors; 410,000 tested, 0.13% active; AID 624418;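 note: loss of luciferase light is scored as toxicity; potency is the fitted concentration of half-maximal effect; % is set by controls: 0 for no effect and ±100 for the full control effect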
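Luminescence readout: signal drop marks cytotoxicity. Plated cells grew 12 h at 37 °C, 5% CO2, received 23 nL compound for 24 h, then got luciferase reagent, read after 12 min at RT.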
* hit, by the source's call; i = inactive; ? = inconclusive; nt = no result shown. A selection: hits, their analogues and other compounds. The true share with any hit is near 2.2%. Unless noted, calls come from the whole dose curve; as a rule, active = well fitted curve in the direction sought with a large enough effect; inconclusive = small, poorly fitted or top-dose-only effect, or another doubt; inactive = no such curve, though single readings can be large; an effect the other way counts as inactive or inconclusive.

SMILES	GLP-1R agonist	MmCpn inh	GLP1R inv ag	CCT chaperon mod	uPA generation	GLP1R cytotox
COc1cccc(C(=O)Nc2ccc(S(=O)(=O)N(Cc3ccccc3)c3ccccc3)cc2)c1	nt	nt	?	nt	nt	-1.5%
CC(C)COc1ccc(C(=O)Nc2nnc(S(=O)(=O)N(C)Cc3ccco3)s2)cc1	nt	nt	7.5%	nt	nt	1.7%
COc1cccc(CSc2nc3n(n2)C(c2cccc(F)c2)C(C(=O)Nc2ccccc2C)=C(C)N3)c1 (stereo not drawn)	nt	nt	14.1%	nt	nt	1.3%
COC(=O)c1ccc(C(=O)OC)c(NC(=O)CSCc2ccc(Br)cc2)c1	-1.4%	-2.5%	7.94µM*	-3.9	8.0%	-17.9%
COc1ccc(/C=C2\CCc3c2nc2ccccc2c3C(=O)O)cc1OC	-4.0%	-1.9%	?	1.7	3.55µM*	i
COc1cc(OC)c(NC(=O)Nc2ccc3c(c2)N(C)C(=O)c2ccccc2S3)cc1Cl	nt	nt	4.4%	nt	nt	5.0%
O=C(c1cccs1)N(Cc1cccnc1)c1nc2ccc(F)cc2s1	nt	nt	4.4%	nt	nt	-6.9%
S=C(NCc1ccccc1)C(=S)NCc1ccccc1	10.5%	nt	10µM*	-1.5	0.6%	2.8%
Cc1ccc(C(=O)n2nc(C)c(S(=O)(=O)N3CCCCCC3)c2C)cc1	-0.8%	nt	17.0%	nt	nt	5.6%
COc1ccc(-c2csc3ncnc(NCCCO)c23)cc1	-0.5%	-1.7%	-40.0%	1.3	-2.6%	-6.4%
CCc1ccc(NC(=O)c2ccc(F)c(S(=O)(=O)NCCc3ccc(OC)c(OC)c3)c2)cc1	nt	nt	10µM*	nt	nt	-20.0%
S=C(Nc1ccccc1Cl)N1CCCCCC1	2.1%	0.4%	-15.2%	-0.2	0.2%	5.6%
S=C(Nc1ccc(Cl)cc1)NC1CC2CCCC(C1)N2C1CCCC1 (stereo not drawn)	-13.6%	-2.4%	8.91µM*	0.7	-4.7%	?
CCCn1ncc(CN2CCC(C(=O)Nc3cccc(-c4cccc(F)c4)c3)CC2)c1C	-1.7%	-5.9%	?	0.1	2.1%	?
S=C(Nc1ccc(Cl)c(Cl)c1)NC1CCCCC1	5.7%	-0.2%	-16.4%	-0.3	nt	12.6µM*
Cc1cccc(NC(=O)CSc2cccc3cccnc23)c1	23.9%	2.2%	-7.8%	-0.6	2.4%	-9.3%
CC(=O)N1N=C(c2ccc(Br)cc2)CC1c1cccc([N+](=O)[O-])c1 (stereo not drawn)	-6.8%	nt	11.2µM*	0.5	nt	-4.7%
CCOC(=O)c1cc(-c2ccccc2)n(-c2cccc(C(=O)Nc3cccc(F)c3)c2)c1C	nt	nt	?	nt	nt	-19.4%
COC(=O)c1nnn(CC(=O)Nc2c(C)cccc2C)c1N	nt	nt	18.3%	nt	nt	3.1%
Cc1cc(C)c(-n2nnnc2SCC(=O)c2cccs2)c(C)c1	9.7%	-1.9%	12.6µM*	0.3	0.8%	0.7%
CCN(C(=O)c1cnc(N2CCOCC2)c2ccccc12)c1cc(C)ccc1C	nt	nt	-29.6%	nt	nt	-6.5%
COc1ccc(-n2c(=O)c3c(c4cc(OC)ccc4n3C)n(Cc3cc(C)ccc3C)c2=O)cc1	0.0%	nt	6.2%	nt	nt	2.5%
Cn1ccc2cc(-c3ccc4ncnc(NCc5cccnc5)c4c3)ccc21	nt	-3.4%	nt	nt	nt	nt
Cc1ccc(NC(=O)c2ccc3c(c2)NC(=O)c2ccccc2S3)cc1	nt	nt	?	nt	nt	-32.6%
CCOc1ccc(N(CC(=O)Nc2ccc(OC)cc2)S(=O)(=O)c2c(C)[nH]c(=O)[nH]c2=O)cc1	3.5%	0.4%	17.9%	-1.1	0.8%	-2.0%
SMILES	GLP-1R agonist	MmCpn inh	GLP1R inv ag	CCT chaperon mod	uPA generation	GLP1R cytotox
CCN(c1ccccc1)S(=O)(=O)c1ccc(C(=O)N(CCCN(C)C)c2nc3cc4c(cc3s2)OCO4)cc1	9.3%	-0.2%	3.55µM*	-3.1	?	?
O=C(c1ccccc1)N(Cc1ccccc1)Cc1ccccc1	14.5%	0.5%	?	-0.6	-13.0%	3.7%
Cc1cc(C)cc(NC(=O)C2CCCN(c3cnccn3)C2)c1 (stereo not drawn)	nt	nt	5.3%	nt	nt	0.9%
CCN(CC)CCCNc1ncnc2scc(-c3ccc(F)cc3)c12	-12.9%	-0.8%	7.08µM*	1.0	-5.5%	-8.5%
CCOc1ccc(CCN2C(=S)N([C@@H](CC(C)C)CN3CCCC3CN3C(=S)NC[C@@H]3Cc3ccc(O)cc3)C[C@@H]2CC(C)C)cc1 (stereo partly drawn)	8.7%	nt	10µM*	-0.9	?	-4.5%
CCS(=O)(=O)N1CCN(S(=O)(=O)c2ccccc2)CC1	-4.3%	0.7%	13.3%	-0.2	0.9%	-6.6%
O=C(C[C@H]1C(=O)N(C2CCCCC2)C[C@@H]1c1ccccc1)Nc1ccc(Br)cc1	-1.6%	nt	?	-53.0*	nt	0.9%
Cc1ccc(CN2CCC(Oc3cccc(C(=O)N(C)CCN(C)C)c3)CC2)cc1C	5.3%	-0.4%	3.98µM*	0.5	0.6%	?
CCCNC1=C(N(C(C)=O)c2cccc(F)c2)C(=O)c2ccccc2C1=O	-39.6%	-0.3%	8.91µM*	0.3	-13.2%	?
Cc1nn(C(C)(C)C)c(OC(=O)c2ccc3c(c2)OCO3)c1Sc1ccccc1	-4.7%	-2.3%	4.47µM*	-1.4	-3.7%	-4.8%
COC(=O)c1cnn(-c2ccc(C(=O)Nc3ccc(C(C)=O)cc3)cc2)c1N	nt	0.2%	-2.3%	nt	nt	4.5%
CCOc1ccc(C(=O)Oc2c(Sc3ccccc3)c(C)nn2C(C)(C)C)cc1OCC	nt	nt	?	nt	nt	-0.8%
Cc1cccc(NC(=O)c2onc3c2CCCC3)n1	-16.9%	0.8%	?	-1.1	3.98µM*	9.4%
CC(C)COc1ccc(CSCCNC(=S)Nc2ccccc2)cc1	1.8%	0.0%	3.16µM*	0.3	-4.7%	4.47µM*
COc1ccccc1C(=O)NNC(=O)c1nn(Cc2ccccc2)c(=O)c2ccccc12	10.3%	-1.8%	?	-2.0	6.7%	10µM*

Screens as filed in PubChem BioAssay.
